Data as given in PubChem BioAssay (EPA / NIEHS).
Where “and” joins values, the source holds several entries; their conditions need not be identical. Identical values can stand only once. Some compounds were tested as several samples or in several runs, with calls that do not always agree. Calls of active or inactive are those of the source. How the source made its calls: active means hit-call score of the fitted dose curve at least 0.9, where 1 is the maximum; inactive means score below 0.9.

Key:
[1] = ATG_RORE_CIS: Attagene CIS-FACTORIAL HepG2 Assay for human RAR-related Orphan Receptor Element (RORE) (AID 2282959); conditions: HepG2 Attagene cis-factorial RORE reporter, mRNA; actives raise or lower the signal
How it was run: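 Multiplexed reporter assay measuring mRNA induction from a cis promoter element in transiently transfected HepG2 cells after 24 h treatment. Detection via RT-PCR and capillary electrophoresis fluorescence; DMSO serves as baseline.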

[2] = ATG_Sox_CIS: Attagene CIS-FACTORIAL HepG2 Assay for human SRY-box transcription factor (SOX) (AID 2282960); conditions: HepG2 Attagene cis-factorial SOX reporter, mRNA; actives raise or lower the signal
How it was run: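 Cells were transfected with reporter constructs under cis-regulatory promoters, then exposed to chemicals for 24 h. Reporter transcripts were quantified by fluorescence after RT-PCR and capillary electrophoresis; activity was fitted in both directions against DMSO.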

[3] = target: Transcription factor Sp1 (Homo sapiens) (UniProt P08047); experiment: ATG_Sp1_CIS: Attagene CIS-FACTORIAL HepG2 Assay for human Specificity Protein 1 (Sp1) (AID 2282961); conditions: HepG2 Sp1 cis-reporter transcription, actives raise or lower the signal
Transcription factor Sp1 (Homo sapiens), sequence (P08047 whole entry, looked up): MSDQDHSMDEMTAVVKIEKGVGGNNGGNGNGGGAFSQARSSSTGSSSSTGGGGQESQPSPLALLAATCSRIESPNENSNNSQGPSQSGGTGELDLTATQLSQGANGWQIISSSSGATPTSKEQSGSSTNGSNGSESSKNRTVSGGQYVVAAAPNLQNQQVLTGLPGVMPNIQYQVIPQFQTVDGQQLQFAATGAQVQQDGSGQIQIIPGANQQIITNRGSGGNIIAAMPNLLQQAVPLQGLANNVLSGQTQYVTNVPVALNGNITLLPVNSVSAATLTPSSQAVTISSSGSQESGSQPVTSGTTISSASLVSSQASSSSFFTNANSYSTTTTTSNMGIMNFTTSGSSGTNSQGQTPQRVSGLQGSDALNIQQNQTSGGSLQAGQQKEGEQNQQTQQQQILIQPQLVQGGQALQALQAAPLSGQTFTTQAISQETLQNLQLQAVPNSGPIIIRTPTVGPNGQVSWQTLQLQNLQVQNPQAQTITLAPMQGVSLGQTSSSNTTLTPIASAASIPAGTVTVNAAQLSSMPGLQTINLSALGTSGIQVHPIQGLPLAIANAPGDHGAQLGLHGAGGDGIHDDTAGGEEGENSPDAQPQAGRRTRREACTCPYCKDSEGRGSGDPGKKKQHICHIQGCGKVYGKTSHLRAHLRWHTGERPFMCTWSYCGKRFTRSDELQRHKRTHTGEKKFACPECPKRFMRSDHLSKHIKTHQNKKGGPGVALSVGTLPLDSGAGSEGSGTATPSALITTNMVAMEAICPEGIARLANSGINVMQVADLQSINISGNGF
How it was run: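 Measures mRNA induction of an Sp1-linked reporter in HepG2 cells 24 h post-dosing. Multiplexed reporters read by RT-PCR and capillary electrophoresis; DMSO serves as negative control and baseline.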

[4] = ATG_SREBP_CIS: Attagene CIS-FACTORIAL HepG2 Assay for human Sterol Regulatory Element Binding (SREBP) (AID 2282962); conditions: HepG2 Attagene cis-factorial SREBP reporter, mRNA; actives raise or lower the signal
How it was run: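 Transfected HepG2 (cis-regulated reporter library, endogenous TFs) → compound 24 h → total RNA → oligo(dT) RT → reporter-specific PCR → FAM primer extension, HpaI cut → CE fluorescence. Fit bidirectional vs DMSO.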

[5] = target: Signal transducer and activator of transcription 3 (Homo sapiens) (UniProt P40763); experiment: ATG_STAT3_CIS: Attagene CIS-FACTORIAL HepG2 Assay for human Signal Transducer and Activator of Transcription 3 (STAT3) (AID 2282963); conditions: HepG2, Attagene cis-factorial STAT3 reporter transcription; actives raise or lower the signal
Signal transducer and activator of transcription 3 (Homo sapiens), sequence (P40763 whole entry, looked up): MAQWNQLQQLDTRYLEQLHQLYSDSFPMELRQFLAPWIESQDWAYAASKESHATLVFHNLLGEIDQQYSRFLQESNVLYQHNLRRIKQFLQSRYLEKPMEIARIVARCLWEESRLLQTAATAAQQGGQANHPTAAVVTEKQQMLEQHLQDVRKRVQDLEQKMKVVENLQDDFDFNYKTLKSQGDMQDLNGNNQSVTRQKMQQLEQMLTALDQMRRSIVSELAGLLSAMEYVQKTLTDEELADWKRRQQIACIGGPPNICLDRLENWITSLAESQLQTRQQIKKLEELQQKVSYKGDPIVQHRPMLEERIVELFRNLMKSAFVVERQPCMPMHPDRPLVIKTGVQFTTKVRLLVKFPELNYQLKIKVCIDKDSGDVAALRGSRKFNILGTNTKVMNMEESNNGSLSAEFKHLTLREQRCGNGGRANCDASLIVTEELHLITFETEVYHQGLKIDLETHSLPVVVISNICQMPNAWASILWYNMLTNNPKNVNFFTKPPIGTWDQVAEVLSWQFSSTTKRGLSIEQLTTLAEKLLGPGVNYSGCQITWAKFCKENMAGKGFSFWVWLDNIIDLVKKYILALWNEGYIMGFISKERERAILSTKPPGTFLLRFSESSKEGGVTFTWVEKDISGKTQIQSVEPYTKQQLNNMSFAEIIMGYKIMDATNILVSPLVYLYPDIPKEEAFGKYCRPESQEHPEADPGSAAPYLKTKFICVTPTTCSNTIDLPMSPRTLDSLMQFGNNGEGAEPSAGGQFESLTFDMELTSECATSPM
How it was run: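 Endogenous STAT3-responsive cis-element activity was read in transiently transfected HepG2 cells after 24 h treatment. Reporter transcripts were quantified via RT-PCR and capillary electrophoresis, with DMSO as negative control and bidirectional curve fitting.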

[6] = ATG_TA_CIS: Attagene CIS-FACTORIAL HepG2 Assay for human TA Basal Promoter (AID 2282964); conditions: HepG2 Attagene CIS-factorial TA basal promoter reporter; actives raise or lower the signal
How it was run: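 HepG2 cells transiently transfected with multiplexed cis-promoter reporter units, dosed 24 h. Reporter mRNA measured by RT-PCR, 6-FAM labelling, HpaI digestion and capillary electrophoresis; bidirectional fit versus DMSO baseline, serving as background control.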

[7] = ATG_TCF_b_cat_CIS: Attagene CIS-FACTORIAL HepG2 Assay for human T-Cell-Factor with beta-catenin (TCF/b-cat) (AID 2282965); conditions: HepG2 TCF/beta-catenin cis-reporter transcription, actives raise or lower the signal
How it was run: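 Endogenous transcription factor activity is captured through cis-promoter reporter constructs transiently introduced into human HepG2 liver cells. Induced reporter mRNA is measured after 24 h and fitted bidirectionally relative to DMSO.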

[8] = ATG_TAL_CIS: Attagene CIS-FACTORIAL HepG2 Assay for human TAL Basal Promoter (AID 2282966); conditions: HepG2 Attagene cis-factorial TAL promoter reporter; actives raise or lower the signal;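 further: background control endpoint measuring basal TAL promoter reporter mRNA not a specific factor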
How it was run: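 HepG2 cells were transiently transfected with promoter-driven multiplexed reporter units and dosed for 24 h. Reporter mRNA was measured by RT-PCR with capillary electrophoresis fluorescence; bidirectional fits used DMSO as baseline, serving as a background control.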

[9] = ATG_TGFb_CIS: Attagene CIS-FACTORIAL HepG2 Assay for human Transforming Growth Factor (TGF) (AID 2282967); conditions: HepG2 Attagene CIS TGFb reporter, mRNA transcription; actives raise or lower the signal
How it was run: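 HepG2 cells transiently transfected with cis-promoter-driven multiplexed reporter units; 24 h compound exposure. Reporter mRNA measured by RT-PCR, 6-FAM labeling, HpaI digestion and capillary electrophoresis; bidirectional fit versus DMSO baseline.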

[10] = ATG_VDRE_CIS: Attagene CIS-FACTORIAL HepG2 Assay for human Vitamin D Receptor Element (VDRE) (AID 2282968); conditions: HepG2 VDRE cis-reporter transcription, actives raise or lower the signal
How it was run: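 Reporter mRNA induction, quantified by capillary electrophoresis of fluorescently labelled RT-PCR products, was read 24 h after dosing HepG2 cells carrying transiently transfected cis-regulated reporter units; gain or loss relative to DMSO.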

Compound	outcome [1]	outcome [2]	outcome [3]	outcome [4]	outcome [5]	outcome [6]	outcome [7]	outcome [8]	AC50 [9]	outcome [10]	AC50 [4]	AC50 [6]	outcome [9]	AC50 [1]	AC50 [3]	AC50 [7]	AC50 [8]	AC50 [10]	AC50 [2]
O=S(=O)(O)C(F)(F)C(F)(F)C(F)(F)C(F)(F)C(F)(F)C(F)(F)C(F)(F)C(F)(F)C(F)(F)C(F)(F)F	inactive	inactive	inactive	inactive	inactive	inactive	inactive	inactive	132 µM (active) and 31.7 µM (active)	inactive									
CCCCCCCCCCCCCC[n+]1ccccc1	inactive	inactive	inactive		inactive		inactive	inactive		inactive	2.7 µM (active)	8.99 µM (active)	inactive						
CC(C)[C@@H]1CC[C@@H](C)C[C@H]1O	inactive	inactive	inactive	inactive	inactive	inactive	inactive	inactive		inactive			inactive						
Brc1cc(Br)c(Oc2c(Br)cc(Br)c(Br)c2Br)cc1Br	inactive	inactive	inactive	inactive	inactive	inactive	inactive	inactive		inactive			inactive						
O=C(O)CN(CCCN(CC(=O)O)CC(=O)O)CC(=O)O	inactive	inactive	inactive	inactive	inactive	inactive	inactive	inactive		inactive			inactive						
C=C(c1ccc(C(=O)O)cc1)c1cc2c(cc1C)C(C)(C)CCC2(C)C	inactive	inactive	inactive	inactive	inactive		inactive	inactive		inactive		11.1 µM (active) and 29.8 µM (active)	inactive	2.2 µM (active)	32.9 µM (active)	13.7 µM (active)	30.4 µM (active)	2.11 µM (active)	
C=CC(=C)CC/C=C(\C)CCC=C(C)C	inactive	inactive	inactive	inactive	inactive	inactive	inactive	inactive					inactive					6.84 µM (active)	
CCC(C)c1nccnc1OC (stereo not given)	inactive	inactive	inactive	inactive	inactive	inactive	inactive	inactive		inactive			inactive						
CCCCC(CC)C(=O)O (stereo not given)	inactive	inactive	inactive	inactive	inactive	inactive	inactive	inactive											
CCOC(=O)c1nc(C(Cl)(Cl)Cl)n(-c2ccc(Cl)cc2Cl)n1		inactive			inactive		inactive		27.8 µM (active)	inactive	27.7 µM (active)	173 µM (active)		167 µM (active)	54.6 µM (active)		118 µM (active)		
CC(C)(C)c1ccc(O)c(O)c1	inactive		inactive	inactive	inactive	inactive	inactive	inactive			57.1 µM (active)			45.8 µM (active) and 27.9 µM (active) and 54.2 µM (active)				4.28 µM (active) [middle of 5 runs]	
NCCN	inactive	inactive	inactive	inactive	inactive	inactive	inactive	inactive					inactive						
CC1=NN(c2ccccc2)C(=O)C1	inactive	inactive	inactive	inactive	inactive	inactive	inactive	inactive											
O=C(O)CCC(F)(F)C(F)(F)C(F)(F)C(F)(F)C(F)(F)C(F)(F)F	inactive	inactive	inactive	inactive	inactive	inactive	inactive	inactive		inactive			inactive						
Nc1cc(Cl)c(-c2cc(Cl)c(N)cc2Cl)cc1Cl	inactive				inactive	inactive	inactive	inactive			6.9 µM (active)		inactive		15.9 µM (active)			2.96 µM (active)	10.5 µM (active)
C=CC(F)(F)C(F)(F)C(F)(F)C(F)(F)F	inactive	inactive	inactive	inactive	inactive	inactive	inactive	inactive		inactive			inactive						
O=C1Cc2ccccc2N1c1c(Cl)cccc1Cl	inactive	inactive	inactive	inactive	inactive	inactive	inactive	inactive					inactive					1.4 µM (active)	
Cc1ccc(C)c(S(=O)(=O)O)c1	inactive	inactive	inactive	inactive	inactive	inactive	inactive	inactive		inactive			inactive						
CCOC(OCC)C(=O)c1ccccc1	inactive	inactive	inactive	inactive	inactive	inactive	inactive	inactive		inactive			inactive						
O=C(F)C(F)(F)C(F)(F)C(F)(F)C(F)F	inactive	inactive	inactive	inactive	inactive	inactive	inactive	inactive		inactive			inactive						
Cn1sccc1=O	inactive				inactive	inactive		inactive		inactive	161 µM (active)		inactive		153 µM (active)	92.9 µM (active)			154 µM (active)
CCCCCCCCCCCCCCC	inactive	inactive	inactive	inactive	inactive	inactive	inactive	inactive		inactive			inactive						
C=CC(C)(CCC=C(C)C)OC(C)=O (stereo not given)	inactive	inactive	inactive	inactive	inactive	inactive	inactive	inactive		inactive			inactive						
